# ALOX12 inhib – blocks human 12-lipoxygenase activity; purified 12-hLO, xylenol orange hydroperoxide absorbance; Potency, µM (top dose mostly 57.1 µM), without a hit: at the highest dose activity change, negative = inhibition, most hits filed as inhibitors; AID 1452; P18054; actives 0.12% (n = 150,000); note: potency is the fitted concentration of half-maximal effect; nearly all actives have a fitted effect of over 55% in size
#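 Lipoxygenase turnover measured by absorbance at 573 and 405 nm after Fe-XO development. Human 12hLO 150 nM, arachidonate 40 uM, pH 7.0 Hepes buffer with detergent; 15 min compound preincubation, 30 min reaction.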
# PNC inhibitor – inhibitors of perinucleolar compartment assembly | PC3M PTB-GFP, PNC prevalence imaging, 16 h; hits give low values | activity change (PNC), negative = inhibition, % at 10 µM | actives 3.1% (n = 140,000) | AID 2417;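 active = readout at or below -70, meaning at least 70% loss of cells showing the perinucleolar compartment, a nuclear body marking cancer cells; inconclusive = readout between -30 and a set limit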;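 note: plate controls were DMSO wells for no effect and camptothecin positive control wells for full effect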
#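 Compounds are pinned in duplicate onto adhered PC3M cells stably expressing GFP-tagged PTB and incubated 16 h at 37 C. Cells are then fixed, nuclei stained with Hoechst, and PNC-positive cells counted.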
# ALOX15B inhib – blocks human 15-lipoxygenase 2 activity. O15296. purified 15hLO-2, xylenol orange hydroperoxide absorbance. Potency, µM (top dose mostly 57.1 µM), inactives show at the highest dose activity change, negative = inhibition, actives largely listed as inhibitors. AID 881. actives 0.56% (n = 110,000); note: potency is the fitted concentration of half-maximal effect; nearly all actives have a fitted effect of over 60% in size
# Target sequence (O15296 whole entry, looked up): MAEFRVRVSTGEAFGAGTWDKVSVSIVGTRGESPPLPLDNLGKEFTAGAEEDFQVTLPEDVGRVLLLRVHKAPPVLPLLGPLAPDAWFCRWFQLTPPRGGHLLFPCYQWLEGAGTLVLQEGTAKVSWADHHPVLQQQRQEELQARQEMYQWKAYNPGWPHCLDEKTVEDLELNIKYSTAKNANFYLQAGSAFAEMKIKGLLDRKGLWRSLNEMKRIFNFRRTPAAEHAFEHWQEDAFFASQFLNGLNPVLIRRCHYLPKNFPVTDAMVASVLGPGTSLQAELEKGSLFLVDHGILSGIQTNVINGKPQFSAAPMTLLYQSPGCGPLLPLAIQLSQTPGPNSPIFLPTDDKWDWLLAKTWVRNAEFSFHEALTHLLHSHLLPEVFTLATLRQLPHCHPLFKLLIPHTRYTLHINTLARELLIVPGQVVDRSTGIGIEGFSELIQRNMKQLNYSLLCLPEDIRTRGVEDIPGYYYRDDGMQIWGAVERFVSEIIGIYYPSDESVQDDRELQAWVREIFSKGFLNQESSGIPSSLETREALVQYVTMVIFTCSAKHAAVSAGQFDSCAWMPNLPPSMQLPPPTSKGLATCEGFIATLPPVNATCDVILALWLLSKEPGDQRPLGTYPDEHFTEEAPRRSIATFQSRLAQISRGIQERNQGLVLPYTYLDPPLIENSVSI
#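 Purified human 15hLO-2 (50 nM final) preincubated with compounds 15 min at room temperature in 25 mM Hepes pH 7.5, 0.01% Triton X-100, then 45 uM arachidonic acid added for 90 min; hydroperoxide detected via ferrous/xylenol orange, 573/405 nm absorbance ratio.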
# * marks the source's active call; other numbers are inactive results; u = inconclusive; x = no result shown; [ ] = dose if it differs, or a comment. The list is not random: actives were taken first. Their share in the collection is about 3.2%. Unless noted, calls come from the whole dose curve; as a rule, active = well fitted curve in the direction sought with a large enough effect; inconclusive = small, poorly fitted or top-dose-only effect, or another doubt; inactive = no such curve, though single readings can be large; an effect the other way counts as inactive or inconclusive. Unless noted, % is set by controls: 0 for no effect and ±100 for the full control effect.
SMILES,ALOX12 inhib,PNC inhibitor,ALOX15B inhib
Cc1nc(-c2cccc(NS(=O)(=O)c3cccc4ccccc34)c2)cs1,-7%,0,2%
CC(C)N(C(=O)CSc1nnc(CNc2ccc(F)cc2)o1)C(C)C,-7%,-100*,x
COc1ccc(NC(=O)CSc2ccc(NC(C)=O)cc2)cc1S(=O)(=O)N1CCCCC1,-1%,u,x
O=[N+]([O-])c1cc(C(F)(F)F)ccc1-n1nnc2ccccc21,2%,-20,x
Cc1cc(C)cc(C(=O)OCC(=O)Nc2cccc(S(=O)(=O)NC3=NCCCCC3)c2)c1,-4%,-96*,x
O=C1CC(Nc2ccc(N3CCOCC3)cc2)C(=O)N1Cc1ccccc1 (stereo unspecified),u,-119*,x
COc1cc(/C=C/C(=O)OCC(=O)NC(=O)NC(C)C)ccc1OCC#N,3%,-85*,x
CC1(C)Cc2cccc(OCC(=O)N3CCN(c4ccccc4)CC3)c2O1,2%,u,x
CN(C)c1ncc2ncc(=O)n(Cc3ccc(F)cc3)c2n1,-1%,x,0%
C#C[C@]1(O)CC[C@H]2[C@H]3CCC4=Cc5oncc5C[C@]4(C)[C@@H]3CC[C@]21C,-2%,x,-11%
CCOC(=O)N1CCN(c2c(F)cc3[nH]c(=S)[nH]c3c2Br)CC1,u,28,13µM*
CC1(C)Cc2c(c(N3CCOCC3)nc3sc4c(NCc5ccco5)nnnc4c23)CS1,-14%,-81*,u
CCn1c(=O)c(C(=O)Nc2nc3ccccc3[nH]2)c(O)c2ccccc21,-7%,1,46%
CCS(=O)(=O)N1CCC(C(=O)NCC2CCCO2)CC1 (stereo unspecified),2%,u,-3%
CC(=O)Nc1nc2c(c3c1c(=O)oc1ccccc13)CC(C)CC2 (stereo unspecified),-1%,-100*,x
Nc1cccc2cc(S(=O)(=O)Nc3ccc(C(=O)O)cc3)ccc12,-8%[11.4 µM],x,-9%[11.4 µM]
CC(C)C[C@@H](CC(=O)N[C@@H](CCC(=O)O)CC(=O)O)NC(=O)[C@@H]1CCCC[C@H]1NC(=O)C[C@H](CCCN)NC(=O)C[C@H](Cc1ccccc1)NC(=O)[C@@H]1CCCC[C@H]1N,-2%,x,x
Cc1ccc(C(=O)Oc2ccc(C(=O)COC(=O)c3cnccn3)cc2)cc1,6%,72,-7%
CC(C)NC(=O)N1CCCC2(CCN(S(=O)(=O)c3ccccc3)CC2)C1,8%,x,19%
Cc1ccccc1-c1cc(NCCN2CCOCC2)ncn1,x,x,-6%
CC1CCN(CC(=O)Nc2sc3c(c2C#N)CCC3)CC1,-7%,9,-14%
Cc1cc(C(=O)NCCCn2ccnc2)sc1-c1ccccc1,3%,41,51%
CC(=O)N[C@H]1C(O[C@@H]2O[C@H](C[C@@H](O)[C@H]3O[C@@H](N4CCC(=O)NC4=O)[C@H](O)[C@@H]3O)[C@H](O)[C@H](O)[C@H]2NC(=O)/C=C/CCCCCCCCCCC(C)C)OC(CO)[C@@H](O)[C@@H]1O (stereo partly specified),-3%[0.00818 µM],x,4%[0.0915 µM]
CC1(C)CC(=O)c2c(n(-c3cccc4ccccc34)ccc2=O)C1,0%,41,1%
COc1ccc(OC)c(NC(=O)COC(=O)Cc2ccc(-c3ccccc3)cc2)c1,0%,u,x
SMILES,ALOX12 inhib,PNC inhibitor,ALOX15B inhib
CCOC(=O)c1c(NC(=O)c2c(-c3ccccc3)noc2C)sc(C)c1-c1ccccc1,-4%,-103*,4%
COc1ccc(-c2nnn(CC(=O)NCc3ccccc3)n2)cc1OC,2%,-119*,x
CC1CCN(S(=O)(=O)c2ccc(NC(=O)N3c4ccccc4Sc4ccccc43)cc2)CC1,-1%,1,-28%
O=c1cnc2cnc(N3CCNCC3)nc2n1CCc1ccccc1,3%,x,17%
CS(=O)(=O)N(Cc1ccco1)Cc1ccccc1Cl,2%,25,-4%
CS(=O)(=O)Nc1ccccc1C(=O)O,-4%,-23,1%
CCc1ccc(C(=O)NCc2ccc(Cl)cc2)cc1,1%,29,x
CCC(C)Oc1cccc(C(=O)Nc2ccccc2N2CCOCC2)c1 (stereo unspecified),2%,-87*,-3%
CC1CCCC(C)N1C(=O)CSc1nnc(CSc2ncccn2)n1C (stereo unspecified),-2%,-100*,6%
CCCc1cc(=O)[nH]c(SCC(=O)Nc2ccc(OC(F)F)cc2)n1,2%,-94*,-3%
COc1ccc(CN(C(C)=O)c2cccc(C)c2C)cc1,-7%,-107*,0%
CC1CCC(NC(=O)c2ccc(NC(=O)c3ccc(=O)[nH]c3)cc2)CC1 (stereo unspecified),0%,70,x
COc1ccc2c(c1)OC(=O)CC2c1ccc2c(c1)OCO2 (stereo unspecified),-4%[0.00818 µM],x,-25%[0.0915 µM]
O=C(Cc1noc2ccccc12)Nc1ccc2ccccc2c1,-2%,155,x
CCOC(=O)c1cnc(SCc2nc(N)nc(Nc3ccccc3)n2)nc1N,-2%,-123*,4%
CCc1ccc2c(c1)[C@H]1OCC[C@H]1[C@@H](c1cccs1)N2,0%,-109*,x
COc1cccc(CNc2ccc(N3CCCCC3)cc2)c1OC,-22%,-14,25µM*
COc1cc(C2CC(=O)Oc3ccc(O)cc32)cc(OC)c1OC (stereo unspecified),-13%[0.00818 µM],x,-21%[0.0915 µM]
Cc1c(-c2ccc(Cl)cc2)noc1C1CCN(CCc2ccccc2)CC1,-8%,x,27%
COC(=O)c1c(NC(=O)c2nn(C)cc2Cl)sc2c1CCCC2,2%,-92*,x
Cc1ccc(-n2nnnc2SCC(=O)N2CCc3ccccc3C2)c(C)c1,-11%,u,2%[2.29 µM]
COc1ccc(/C=C/C(=O)OCC(=O)Nc2ccc(C)cc2)cc1S(=O)(=O)N1CCOCC1,2%,34,x
Cc1cc2c(cc1C)-c1nnc(-c3ccc4ccccc4n3)n1C(C)(C)C2,-2%,u,-3%
CN[C@H]1[C@@H](O)[C@@H](NC)[C@@H]2O[C@@]3(O)C(=O)C[C@@H](C)O[C@H]3O[C@H]2[C@H]1O,3%[25.6 µM],x,5%[25.6 µM]
O=c1c(-c2nc3ccccc3o2)c2oc3ccccc3n2c2ccccc12,14%,8,9%[2.29 µM]
SMILES,ALOX12 inhib,PNC inhibitor,ALOX15B inhib
O=C(N/N=C/c1ccc2c(c1)OCO2)c1cc(-c2ccc(F)cc2)nc2ccccc12,2%,-96*,x
CC(=O)c1ccc(OCC(=O)c2ccc(-c3ccccc3)cc2)cc1,-1%,-87*,x
COc1cccc(/C=C/C(=O)OCC(=O)c2cc(C)n(CC3CCCO3)c2C)c1OC (stereo unspecified),2%,-1,x
Cn1c(SCc2nc(-c3ccc(Cl)cc3)no2)nnc1-c1cccs1,-4%,-111*,5%
O=C(COc1ncnc2scc(-c3ccc(F)cc3)c12)NCc1ccco1,-11%,-29,-23%
Cn1cc(/C=N/n2cnc3scc(-c4ccc(Cl)cc4)c3c2=O)c2ccccc21,-1%,-99*,u
CCCCc1cc2c(cn1)=C(OC(=O)c1ccc(Cl)nc1)C(C)(OC(=O)CC)C(=O)C=2 (stereo unspecified),-2%[11.4 µM],x,x
O=c1c(-c2ccc(F)c(F)c2)nc2cncnc2n1Cc1ccc(F)cc1,-5%,x,6%
CCC(C)CCCCC(=O)N[C@@H](CCN)C(=O)N[C@H](C(=O)N[C@@H](CCN)C(=O)N[C@H]1CCNC(=O)C([C@@H](C)O)NC(=O)[C@@H](CCN)NC(=O)[C@H](CCN)NC(=O)[C@H](CC(C)C)NC(=O)[C@@H](CC(C)C)NC(=O)[C@H](CCN)NC1=O)[C@@H](C)O (stereo partly specified),-13%[0.00818 µM],x,117%[0.0915 µM]
N#Cc1cn(CC(=O)N2CCCc3ccccc32)c2ccccc12,-4%,66,x
